TEAD-YAP block = TEAD-YAP interaction inhibition, primary screen, TEAD-YAP interaction inhibitor project, luminescence, HEK-TIYL cells; inhibition, % at 9.12 µM; 640,000 tested, 1.4% active; TEAD-Gal4/YAP UAS-luciferase luminescence; in the data active = inhibition above about 32%;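 note: 0% = median of test compound wells and 100% = reference inhibitor wells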
MITF inh = MITF inhibitors, primary screen, biochemical, AlphaScreen, human; AlphaScreen MITF homodimerization, bead proximity signal; inhibition, % at 2.6 µM; 650,000 tested, 0.91% active; in the data active = inhibition above about 50%;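 note: 0% = vehicle wells with protein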
FBW7 act = FBW7 E3 ligase activators, primary screen, biochemical, AlphaScreen, human | F-box/WD repeat-containing protein 7 (Homo sapiens), Q969H0 | AlphaScreen FBW7–phospho-cyclin E peptide binding, activator screen | normalized activity (activation), % at 26.1 µM | 650,000 tested, 0.13% active | AID 1259310, 2017; in the data active = normalized activity above about 1.9%;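 note: purified mutant Fbw7 with reduced substrate affinity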
GPR151 activ = activators of human GPR151, primary screen, cell-based, PathHunter beta-arrestin, luminescence | G-protein coupled receptor 151 (Homo sapiens), Q8TDV0 | 650,000 tested, 1% active | AID 1508602, 2020 | PathHunter beta-arrestin GPR151 cells | activation, % at 11.2 µM; in the data active = activation above about 4.9%;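 note: 0% = median of compound wells and 100% = cells with positive control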
Target sequence (Q8TDV0 whole entry, looked up): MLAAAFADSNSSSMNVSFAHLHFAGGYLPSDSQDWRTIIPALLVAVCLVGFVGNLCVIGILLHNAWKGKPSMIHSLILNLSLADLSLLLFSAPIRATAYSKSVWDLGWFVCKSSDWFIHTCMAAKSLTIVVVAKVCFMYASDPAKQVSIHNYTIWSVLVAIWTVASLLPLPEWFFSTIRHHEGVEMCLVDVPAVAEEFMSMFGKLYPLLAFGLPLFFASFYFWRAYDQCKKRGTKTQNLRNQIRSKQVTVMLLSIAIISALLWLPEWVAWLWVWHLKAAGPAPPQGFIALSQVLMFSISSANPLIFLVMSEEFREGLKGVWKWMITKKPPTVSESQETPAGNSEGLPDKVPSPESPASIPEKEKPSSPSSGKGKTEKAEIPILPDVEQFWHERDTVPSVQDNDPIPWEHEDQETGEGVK
The depositor's hits bear a star; i = inactive. Rows were chosen to be rich in hits. Some 3.5% of all compounds tested hit in one or more screens of this group.

SMILES	TEAD-YAP block	MITF inh	FBW7 act	GPR151 activ
CN1C/C(=C/c2cccnc2)C(=O)/C(=C/c2cccnc2)C1	74.0*	-3.8	-0.1	0.3
CCOc1ccc(Nc2cc(C)nc3ccc(OC)cc23)cc1	11.6	10.6	0.1	0.5
CCc1ccc(C(=O)/C=C/Nc2cccc(O)c2)cc1	96.4*	-29.1	-0.1	2.7
O=C1CC(c2ccccc2)CC(O)=C1C=NCc1ccc2c(c1)OCO2 (stereo not given)	37.8*	-7.2	-0.1	0.2
COc1ccc(CNCc2cc(OC)c(OC)c(OC)c2)cc1C	-0.6	51.1*	0.0	0.8
CCOC(=O)N1CCc2[nH]c3ccc(OC)cc3c2C1	-14.1	-5.5	0.0	3.1
Cc1nc(N2CCC(C(=O)O)CC2)c2oc3ccccc3c2n1	-3.8	8.1	0.2	-1.2
CCN(c1ccccc1)S(=O)(=O)c1cc(C(=O)Nc2ccc(Br)cc2)ccc1F	4.0	6.2	0.0	-0.4
Cc1cc(C)c2c(n1)nn1c(NCc3ccco3)cc(C)nc21	6.8	i	253.8*	0.7
COc1ccc(S(=O)(=O)Oc2cc(C=O)ccc2OC)cc1	50.3*	9.1	0.2	0.2
CCNC(=O)C(=O)N/N=C/c1cc([N+](=O)[O-])ccc1O	5.4	73.6*	-0.8	0.9
Cc1ccc(NC(=O)c2cc(F)ccc2[N+](=O)[O-])cc1	51.8*	0.2	-0.1	-0.5
COCCCNC(=O)c1ccc2c(c1)N=C(C)c1ccccc1S2	62.6*	5.4	0.1	-0.2
CN1CCC(=NNC(=O)C2COc3ccccc3O2)CC1 (stereo not given)	37.5*	-2.3	-0.1	-0.2
CC(C)[C@H](NC(=O)c1ccco1)C(=O)NC1CC1	-2.9	-3.1	-0.2	1.2
COc1cc(CN2CCN(C(=O)c3cccnc3)CC2)cc(OC)c1OC	0.8	47.1	0.1	-0.5
COc1ccc(N/C=C\C(=O)c2cccs2)cc1OC	-27.7	28.4	1.2	-0.4
CCCCNC(=O)CSc1nc2cc3c(cc2c(=O)n1Cc1ccco1)OCO3	0.3	-4.6	0.0	-0.3
Brc1cccc2c3c4n(c12)CC1COC4(CCC3)O1 (stereo not given)	8.8	8.2	0.5	3.5
CC(C)(C)NC(=O)NC(=O)COc1ccccc1C#N	40.3*	0.7	-0.1	-2.1
O=C(O)Cn1c2ccccc2c2nnc(SCC(=O)NCc3cccs3)nc21	-9.2	-1.0	0.2	2.5
Cc1ccc(C(=O)/C=C/Nc2ccccc2C(N)=O)cc1	55.6*	-2.6	0.0	-5.1
COc1ccc(CCNc2ccnc(-c3csc4ccccc34)n2)cc1	-9.5	16.2	0.1	0.3
CCOC(=O)C(CC)Sc1ncnc2c1c(-c1ccccc1)cn2-c1ccc(OCC)cc1 (stereo not given)	2.9	-9.7	0.0	-0.3
Cc1ccc(C(=O)Nc2nnc(SCC(=O)N3CCCc4ccccc43)s2)cc1[N+](=O)[O-]	-16.4	3.4	-0.1	0.9
SMILES	TEAD-YAP block	MITF inh	FBW7 act	GPR151 activ
Cc1cccc(NC(=O)/C=C/c2cccc([N+](=O)[O-])c2)c1	-30.3	14.7	0.2	0.0
O=C(/C=C/Nc1ccc(O)cc1)c1ccc(Cl)cc1	-24.5	8.7	0.1	0.4
COc1cccc(-c2ocnc2C(=O)Nc2ccc(N3CCC(C)CC3)c(C(N)=O)c2)c1	-6.2	6.8	9.2*	0.3
Cc1cc(C(F)(F)F)nc(Sc2ccc([N+](=O)[O-])cn2)n1	60.4*	24.4	0.1	-1.0
CN(Cc1ccccc1)S(=O)(=O)c1cc(C(=O)Nc2ccc(Oc3ccccc3)cc2)ccc1F	61.4*	27.5	0.1	0.0
CCCNc1nc(-c2ccc(N3CCN(C)CC3)cc2)nc2c1ncn2-c1ccsc1	27.9	13.8	0.2	-3.3
NC(=O)C1CCN(c2oc(-c3ccccc3)nc2S(=O)(=O)c2ccccc2)CC1	5.2	2.5	0.3	1.7
CC(C)CN(C(=O)CCl)C1CCS(=O)(=O)C1 (stereo not given)	66.3*	7.4	-0.1	-0.6
Cc1ccc(Nc2ccc([N+](=O)[O-])cc2[N+](=O)[O-])c(O)c1	15.9	22.0	0.0	0.3
Cn1nc(-c2ccc([N+](=O)[O-])cc2)nc2c(=O)n(C)c(=O)nc1-2	55.0*	7.3	-0.3	-7.7
Cc1sc(NC(=O)COc2ccc3ccccc3c2)c(C(N)=O)c1C	1.4	13.7	0.3	0.9
O=C(CN1CCN(c2ccc(F)c(F)c2)C1=O)NC1CC1	6.2	-2.3	0.0	0.5
Cc1nn(C)c(C)c1-c1cc(Nc2ccc(Oc3ccccc3)cc2)nc(N)n1	54.0*	39.7	0.2	-0.9
Cc1cc(Cl)ccc1OCC(=O)NNC(=O)Cc1cccs1	7.6	0.9	-0.2	-0.4
N#CC1=C(N)OC2=C(C(=O)CC(c3ccccc3)C2)C1c1c(Cl)cccc1[N+](=O)[O-] (stereo not given)	41.3*	12.3	1.1	-0.8
CCCn1c2ccccc2c2nc3cc(OC)c(OC)cc3nc21	9.6	-9.6	3.7*	2.1
CCOc1ccccc1CN1CCC(C(=O)NCc2ccc(C)cc2)CC1	5.2	21.1	-0.1	-0.2
COc1ccc2oc(=O)c(-c3csc(NNc4ccccc4)n3)cc2c1	-3.2	-10.6	0.0	-0.2
CSc1ccc(CN2CCN(S(C)(=O)=O)CC2)cc1	47.4*	-5.4	0.1	-1.0
COc1cc(/C=N/NC(=O)c2cccc(NC(C)=O)c2)cc(Cl)c1O	-0.5	62.6*	-0.5	0.0
C/C(=N\NC(=O)c1cc(Br)ccc1O)c1c(O)cc(C)oc1=O	0.1	15.2	0.3	-0.8
COc1cc(C(=O)N/N=C/c2cc(Br)cc(Cl)c2O)cc(OC)c1OC	58.2*	26.8	-1.0	0.5
COc1ccc(C(=O)Nn2c(SCC(=O)Nc3ccc(C)cc3)nc3ccccc3c2=O)cc1	87.7*	-5.2	-0.1	-1.4
Cc1ccc(NNC(=S)NC(C)C)c(C)c1	-4.2	21.5	-0.3	-3.0
N.N.N.N.N.N.N.N.N.N.N.N.N.N.O.O.[Cl-].[Cl-].[Cl-].[Cl-].[Cl-].[Cl-].[Ru+2].[Ru+2].[Ru+2]	40.8*	46.9	0.6	0.4
Cn1c(=O)c2c(NC(=O)c3ccc(-c4ccccc4)cc3)ccnc2n(C)c1=O	-18.7	-1.8	0.0	-2.5
CC(C)Nc1cc(N2CCN(C)CC2)c2noc3c2c1C(=O)c1ccccc1-3	7.4	52.1*	-0.7	-0.3
O=C(Nc1ccc2ccccc2c1)c1scc2c1CCCC2	24.7	-22.6	0.0	-2.5
COn1c(=O)c(C)[n+]([O-])c2ccccc21	-2.9	-5.6	0.0	-0.7
CCOC(=O)C(=CNc1ccccn1)C(=O)OCC	8.7	-0.3	0.2	1.2

Source: PubChem (The Scripps Research Institute Molecular Screening Center)
